Experimental data published in PubChem BioAssay (NCI).
“And” between values parts separate entries of the source, which are not always exact repeats. Equal entries are not always repeated. The panel holds about 83,000 compounds, 20% with a hit somewhere; the sample as a whole holds those more often.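 How to read the values: 0–100, growth inhibition (40 = 60% inhibited); 0, no net growth; -100 to 0, cell death (-40 = 40% of starting cells died; -100 = all dead).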 The source made the active and inactive calls. The calls were made as follows: active = growth percent below 10; inactive = the rest.

Tested on: COLO 205 colon
Experiment: NCI-60 one-dose screen, 48 h (100 = growth as untreated, 0 = no growth, -100 = all killed)
Settings: 10 µM unless noted

SMILES | growth
ON=C1CCCCCCCC1 | 102% (inactive) and 112% (inactive)
CCOC(=O)N(O)c1ccc(/C=C/c2ccccc2)cc1 | 88.5% (inactive) and 84.7% (inactive)
O=S(=O)(O)c1ccc(N=Nc2ccc(N=Nc3cccc4ccccc34)c(S(=O)(=O)O)c2)cc1 | 100% (inactive)
COc1ccc(-c2nn3c(-c4cc(F)c(Cl)cc4Cl)nnc3s2)cc1 | 62.9% (inactive)
CCc1c2c(nc3ccc(OCc4ccc(B5OC(C)(C)C(C)(C)O5)cc4)cc13)-c1cc3c(c(=O)n1C2)COC(=O)[C@]3(O)CC | 18.8% (inactive)
O=C(O)c1ccccc1Cc1ccc(F)c2ccccc12 | 101% (inactive) and 121% (inactive)
CCCCC1COc2cccc3c2N1C=C/C3=C\C(=O)N(C)c1cccc(Cl)c1 (stereo unspecified) | 100% (inactive)
COc1ccc(/C=C2\COc3ccc(O)c(O)c3C2=O)c(OC)c1OC | 72.3% (inactive)
CC12OC(CC(O)C1O)n1c3ccccc3c3c4c(c5c6ccccc6n2c5c31)C(=O)N(CCN1CCOCC1)C4=O (stereo unspecified) | -2.3% (active)
COc1ccc(/C=N/C2=C(C#N)C(c3ccccc3)c3c(ccc4ccccc34)O2)cc1 (stereo unspecified) | 0.29% (active)
COc1ccc(-c2cc3cnc4ccccc4c3oc2=O)cc1 | 103% (inactive)
O=C(/C=C/c1ccc(F)cc1)Nc1ncc(Cc2ccc(F)cc2)s1 | 23.8% (inactive)
COc1cc(/C=C2\CCC/C(=C\c3cc(CN4CCCC4)c(O)c(OC)c3)C2=O)cc(CN2CCCC2)c1O | -45.7% (active)
CN(C)CCCn1c2c(c3ccc(N4CCNCC4)cc3c1=O)C(=O)c1ccccc1-2 | 4.57% (active)
C=CCOc1ccc(/C=C2\SC(=S)N(CCc3ccc(O)cc3)C2=O)cc1 | 114% (inactive)
CCOC(=O)C1=C(C)N=C2SC=C(c3ccc(F)cc3)N2[C@H]1c1cn(-c2ccccc2)nc1-c1ccc(Cl)cc1 | 107% (inactive)
COc1ccc(/C=N/NC(=O)CN2CCN(c3cc4c(cc3F)c(=O)c(C(=O)O)cn4C3CC3)CC2)cc1O | 112% (inactive)
COc1cccc(C2C(C#N)=C(N)Oc3cc(OCCCCCC[P+](c4ccccc4)(c4ccccc4)c4ccccc4)ccc32)c1 (stereo unspecified) | -62.5% (active)
Cc1nn(-c2nc(-c3cc4ccccc4oc3=O)cs2)c(C)c1N=Nc1ccccc1 | 114% (inactive)

SMILES | growth
Cn1cc2c(=O)nc3c(-c4nc5ccccc5[nH]4)n[nH]n3c2n1 | 114% (inactive)
O=C1c2cccc3cccc(c23)C(=O)N1N1C(=O)c2cccc3c(N4CCNCC4)ccc(c23)C1=O | 95.2% (inactive)
Cc1nc2sc(C(=O)Nc3cccc4ncccc34)c(N)c2cc1C(C)O (stereo unspecified) | 107% (inactive)
CCOC(=O)c1nc2c3ccccc3cnn2c1C(=O)c1ccc(OC)cc1 | 97.5% (inactive)
O=C1/C(=C/c2ccccc2[N+](=O)[O-])Cc2ccccc21 | -74.9% (active) and 18.5% (inactive)
COc1cc(/C=C2/C=C(c3ccc(C(C)(C)C)cc3)N(CCc3ccc(S(N)(=O)=O)cc3)C2=O)cc(OC)c1OC | 34.3% (inactive)
COC(=O)N/N=C/c1c[n+]([O-])c2ccccc2[n+]1[O-] | -45.4% (active)
Cc1nc(-n2[nH]c(=O)ccc2=O)sc1N=Nc1ccccc1 | 112% (inactive)
CC1(Cc2ccccc2)CC2=C(C(=O)O1)C(c1ccccc1)NC(=O)N2 (stereo unspecified) | 106% (inactive)
Cc1ccc(/C=C/c2c(C(=O)/C=C/c3ccccc3)c(C)nc3ccccc23)cc1 | 12.7% (inactive)
CC1=C2[C@@H](CC1)[C@]1(C)O[C@@](C3CC3)(C[C@H]1OC(=O)CO)[C@H]2OC(=O)/C=C/c1ccccc1 | 116% (inactive)
COc1ccc(S(=O)(=O)Nc2cc(Sc3cccc4cccnc34)c(O)c3ccccc23)cc1 | -60.2% (active)
CCN(CC)CCCN1C(=O)c2c(c(C)c3c(oc4cc(OC)ccc43)c2C)C1=O | 86.1% (inactive)
CN1Cn2c(ccc2C(F)(F)F)C(=O)CS1(=O)=O | 116% (inactive)
O=c1cc(N/N=C/c2ccc(F)cc2)c2cc(Cl)ccc2[nH]1 | 96.2% (inactive)
Cc1cccc(-c2nnc(SCC(=O)Nc3ncc(Cc4ccccc4)s3)n2N2C(=O)CSC2=S)c1 | 66.6% (inactive)
COc1ccc(/C(C)=C(\c2ccc(OCCN3CCCCCC3)cc2)c2ccc(OC(=O)C3CCCCC3)cc2)cc1 | -63% (active)
COc1ccc2c(c1)c(C(=O)c1nc(-c3cn(C)c4ccccc34)no1)cn2C | 97.7% (inactive)
CCOC(=O)c1nnn(Cc2cc(=O)oc3c2ccc2ccccc23)c1C | 107% (inactive)

Tested on: DU-145 prostate
Experiment: as above
Settings: 10 µM unless noted

SMILES | growth
ON=C1CCCCCCCC1 | 107% (inactive) and 103% (inactive)
CCOC(=O)N(O)c1ccc(/C=C/c2ccccc2)cc1 | 65.7% (inactive) and 61.4% (inactive)
O=S(=O)(O)c1ccc(N=Nc2ccc(N=Nc3cccc4ccccc34)c(S(=O)(=O)O)c2)cc1 | 109% (inactive)
COc1ccc(-c2nn3c(-c4cc(F)c(Cl)cc4Cl)nnc3s2)cc1 | 77.3% (inactive)
CCc1c2c(nc3ccc(OCc4ccc(B5OC(C)(C)C(C)(C)O5)cc4)cc13)-c1cc3c(c(=O)n1C2)COC(=O)[C@]3(O)CC | 3.05% (active)
O=C(O)c1ccccc1Cc1ccc(F)c2ccccc12 | 90.6% (inactive) and 116% (inactive)
CCCCC1COc2cccc3c2N1C=C/C3=C\C(=O)N(C)c1cccc(Cl)c1 (stereo unspecified) | 103% (inactive)
COc1ccc(/C=C2\COc3ccc(O)c(O)c3C2=O)c(OC)c1OC | 13.9% (inactive)
CC12OC(CC(O)C1O)n1c3ccccc3c3c4c(c5c6ccccc6n2c5c31)C(=O)N(CCN1CCOCC1)C4=O (stereo unspecified) | 3.22% (active)
COc1ccc(/C=N/C2=C(C#N)C(c3ccccc3)c3c(ccc4ccccc34)O2)cc1 (stereo unspecified) | 24.6% (inactive)
COc1ccc(-c2cc3cnc4ccccc4c3oc2=O)cc1 | 97.8% (inactive)
O=C(/C=C/c1ccc(F)cc1)Nc1ncc(Cc2ccc(F)cc2)s1 | 33% (inactive)
COc1cc(/C=C2\CCC/C(=C\c3cc(CN4CCCC4)c(O)c(OC)c3)C2=O)cc(CN2CCCC2)c1O | 2.36% (active)
CN(C)CCCn1c2c(c3ccc(N4CCNCC4)cc3c1=O)C(=O)c1ccccc1-2 | -30.1% (active)
C=CCOc1ccc(/C=C2\SC(=S)N(CCc3ccc(O)cc3)C2=O)cc1 | 98.3% (inactive)
CCOC(=O)C1=C(C)N=C2SC=C(c3ccc(F)cc3)N2[C@H]1c1cn(-c2ccccc2)nc1-c1ccc(Cl)cc1 | 104% (inactive)
COc1ccc(/C=N/NC(=O)CN2CCN(c3cc4c(cc3F)c(=O)c(C(=O)O)cn4C3CC3)CC2)cc1O | 102% (inactive)
COc1cccc(C2C(C#N)=C(N)Oc3cc(OCCCCCC[P+](c4ccccc4)(c4ccccc4)c4ccccc4)ccc32)c1 (stereo unspecified) | 1.62% (active)
Cc1nn(-c2nc(-c3cc4ccccc4oc3=O)cs2)c(C)c1N=Nc1ccccc1 | 90.4% (inactive)

SMILES | growth
Cn1cc2c(=O)nc3c(-c4nc5ccccc5[nH]4)n[nH]n3c2n1 | 71.8% (inactive)
O=C1c2cccc3cccc(c23)C(=O)N1N1C(=O)c2cccc3c(N4CCNCC4)ccc(c23)C1=O | 107% (inactive)
Cc1nc2sc(C(=O)Nc3cccc4ncccc34)c(N)c2cc1C(C)O (stereo unspecified) | 109% (inactive)
CCOC(=O)c1nc2c3ccccc3cnn2c1C(=O)c1ccc(OC)cc1 | 105% (inactive)
O=C1/C(=C/c2ccccc2[N+](=O)[O-])Cc2ccccc21 | 32.7% (inactive) and 41.5% (inactive)
COc1cc(/C=C2/C=C(c3ccc(C(C)(C)C)cc3)N(CCc3ccc(S(N)(=O)=O)cc3)C2=O)cc(OC)c1OC | 77.1% (inactive)
COC(=O)N/N=C/c1c[n+]([O-])c2ccccc2[n+]1[O-] | 114% (inactive)
Cc1nc(-n2[nH]c(=O)ccc2=O)sc1N=Nc1ccccc1 | 112% (inactive)
CC1(Cc2ccccc2)CC2=C(C(=O)O1)C(c1ccccc1)NC(=O)N2 (stereo unspecified) | 111% (inactive)
Cc1ccc(/C=C/c2c(C(=O)/C=C/c3ccccc3)c(C)nc3ccccc23)cc1 | 12.8% (inactive)
CC1=C2[C@@H](CC1)[C@]1(C)O[C@@](C3CC3)(C[C@H]1OC(=O)CO)[C@H]2OC(=O)/C=C/c1ccccc1 | 105% (inactive)
COc1ccc(S(=O)(=O)Nc2cc(Sc3cccc4cccnc34)c(O)c3ccccc23)cc1 | 19.5% (inactive)
CCN(CC)CCCN1C(=O)c2c(c(C)c3c(oc4cc(OC)ccc43)c2C)C1=O | 112% (inactive)
CN1Cn2c(ccc2C(F)(F)F)C(=O)CS1(=O)=O | 114% (inactive)
O=c1cc(N/N=C/c2ccc(F)cc2)c2cc(Cl)ccc2[nH]1 | 102% (inactive)
Cc1cccc(-c2nnc(SCC(=O)Nc3ncc(Cc4ccccc4)s3)n2N2C(=O)CSC2=S)c1 | 43.3% (inactive)
COc1ccc(/C(C)=C(\c2ccc(OCCN3CCCCCC3)cc2)c2ccc(OC(=O)C3CCCCC3)cc2)cc1 | -12.1% (active)
COc1ccc2c(c1)c(C(=O)c1nc(-c3cn(C)c4ccccc34)no1)cn2C | 111% (inactive)
CCOC(=O)c1nnn(Cc2cc(=O)oc3c2ccc2ccccc23)c1C | 103% (inactive)
